Test results as given in PubChem BioAssay (NCATS).
Where “and” joins values, the source holds several entries; their conditions need not be identical. Equal entries are not always repeated. Results filed as inconclusive are left out. Calls of active or inactive are those of the source. Unless noted, the call rests on the fitted dose curve; in most records, active means well fitted curve in either direction with a large enough effect (not every such curve was filed as active); inconclusive means small, poorly fitted or top-dose-only effect, or another doubt; inactive means flat fitted curve, though single readings scatter.

What was measured:
[1] = AP1 Signaling Pathway (AID 357);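 further: ME-180 reporter cells stimulated with EGF at its EC50 level; on the % scale 0 is the no-effect control and ±100 the full control effect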
Procedure, shortened: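 Beta-lactamase reporter under AP-1 response element, ME-180 background. Stimulus: EC50 EGF. Compound exposure 5 h, 37 °C. Detection: CCF4, 2.5 h RT, 460/530 nm. Values: AC50 from titration.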

[2] = target: Cytochrome P450 1A2 (Homo sapiens) (UniProt P05177); assay: p450-cyp1a2 (AID 410; calls by dose curve; further: potency means the concentration at half of the fitted maximal effect;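 on activity change, negative = inhibition: -100% = full effect of reference inhibitor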)
Procedure, shortened: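 Luminescent demethylation readout: Luciferin-ME (100uM, equal to Km) turned over by 20nM CYP1A2 for 60 min at room temperature after NADPH regeneration addition, following 10 min compound preincubation. Normalization used 57 uM furafylline as full inhibition.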

[3] = Stat Signaling Pathway (AID 446);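 further: ME-180 cervical cancer cells given 40 pM IL-6 alongside compound; SIE-controlled beta-lactamase reporter measured as 460/530 nm FRET emission ratio; on the % scale 0 is the no-effect control and ±100 the full control effect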
Procedure, shortened: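 Overnight-plated ME-180 cells bearing a STAT Inducible Element beta-lactamase reporter; 5 h co-exposure to compound and 40 pM IL-6; values normalized to 300 pM IL-6 and 125 nM JAK inhibitor controls.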

[4] = target: Glucocorticoid receptor (Homo sapiens) (UniProt P04150); assay: GR-GFP Redistribution (AID 450;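 active means compounds whose dose series gives a full or clear partial fitted curve of increased nuclear translocation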; further: potency means the concentration at half of the fitted maximal effect); settings: U2OS GR-GFP nuclear translocation, laser cytometry, 2 h
[5] = target: Glucocorticoid receptor (Homo sapiens) (UniProt P04150); assay: GR-EFC Redistribution (AID 451; calls by dose curve; further: potency means the concentration at half of the fitted maximal effect); settings: CHO-K1 GR-EFC translocation, beta-gal luminescence, 2 h
Procedure, shortened: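 Translocation of GR-ED fusion to nuclear EA restores b-gal, read by luminescence after 1 h room-temperature detection. Engineered CHO-K1 biosensor cells, 1,000/well, exposed 2 h at 37 C to titrations up to 46 uM final.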

[6] = target: 3',5'-cyclic-AMP phosphodiesterase 4B (Homo sapiens) (UniProt Q07343); assay: qHTS Assay for Inhibitors of PDE-IV (AID 607; active means well fitted activation curve with a large enough effect in the main read-out, with a control signal flat, not every such curve was filed as active; further: % of control where 0% means no effect)
Procedure, shortened: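 Live HEK293 cells with a modified cyclic nucleotide-gated (CNG) channel report intracellular cAMP via membrane-potential dye fluorescence (ex 535/em 590 nm). Endogenous PDE-IV was targeted. Compounds were tested at up to 22.9 uM final; RO 20-1724 100 uM served as control.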

[7] = target: Cytochrome P450 2D6 (Homo sapiens) (UniProt P10635); assay: qHTS Assay for Inhibitors and Substrates of Cytochrome P450 2D6 (AID 891; active means well fitted curve in the direction sought with a large enough effect; an effect the other way counts as inactive or inconclusive; further: nearly all actives have a fitted effect of over 60% in size; further: potency means the concentration at half of the fitted maximal effect)
Procedure, shortened: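 Luminescent read-out of luciferin formed by 5 nM human CYP2D6 demethylating 30 uM Luciferin-ME EGE (Km level) over 60 min at room temperature after NADPH regeneration addition. Data normalized to full inhibition by 1.43 uM quinidine.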

[8] = qHTS Assay for Lipid Storage Modulators (AID 1519; calls by dose curve); settings: Drosophila S3 cells, BODIPY lipid droplet/cell ratio, laser cytometry, cells loaded with oleic acid; for activity change, negative = inhibition: at 25.7 µM (top of the series)
Procedure, shortened: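 Cells seeded at 5,000 per well were treated with compounds over a concentration series and loaded with oleic acid (400 uM, as added). Lipid droplet fluorescence (488 nm excitation, 500-530 nm channel) was read by laser-scanning cytometry and normalized to 20 uM Triacsin C.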

[9] = target: Ubiquitin carboxyl-terminal hydrolase 1 (Homo sapiens) (UniProt O94782); assay: Inhibitors of USP1/UAF1: Pilot qHTS (AID 504865; active means well fitted curve in the direction sought with a large enough effect; an effect the other way counts as inactive or inconclusive; further: nearly all actives have a fitted effect of over 35% in size; further: potency means the concentration at half of the fitted maximal effect)
Procedure, shortened: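 1nM USP1/UAF1 + cpd, 15 min RT; start w/ Ub-Rho 150nM final; kinetic FL 480/540 nm, 6 reads q60 s. Buffer 50mM HEPES pH 7.8, 0.5mM EDTA, 1mM TCEP, 0.01% Tween-20, 0.1 mg/ml BSA.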

[10] = target: Mitogen-activated protein kinase 10 (Mus musculus) (UniProt Q61831); assay: JNK3 AlphaScreen Assay (AID 530);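 further: kinase came from lysate of stimulated human HepG2 cells; signal reports phosphorylation of biotinylated GST-cJun 1-79 at Ser73 with 10 µM ATP; on the % scale 0 is the no-effect control and ±100 the full control effect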
Procedure, shortened: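 qHTS titrations with 15 min compound pre-incubation before adding ATP (10 uM final). Read-out: AlphaScreen of Ser73-phosphorylated biotin-GST-cJun using HepG2 lysate JNK3 activated by IL-1β and TNFα.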

[11] = target: Cytochrome P450 3A4 (Homo sapiens) (UniProt P08684); assay: qHTS Assay for Activators of Cytochrome P450 3A4 (AID 885; active means well fitted curve in the direction sought with a large enough effect; an effect the other way counts as inactive or inconclusive; further: nearly all actives have a fitted effect of over 65% in size)
Procedure, shortened: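 Using 20nM recombinant human CYP3A4 in potassium phosphate (200mM), substrate Luciferin-PPXE at 25uM, luminescent luciferin detection followed a 60-min RT NADPH reaction; data scaled to 57 uM ketoconazole.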

[12] = NFAT Signaling Pathway (AID 444); settings: Jurkat NFAT-bla M1, carbachol, beta-lactamase ratio, 5 h; at 17.2 µM (top of the series);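 further: carbachol stimulus at about its EC50 of 1 µM final; on the % scale 0 is the no-effect control and ±100 the full control effect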
Procedure, shortened: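 Read-out: CCF4 FRET ratio (460 nm/530 nm) after 1 h RT dye loading, used for %activity and AC50 from titration series. Cells: Jurkat NFAT-β-lactamase/M1 line, treated with compound plus 1 uM carbachol for 5 h, 37 °C.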

[13] = target: ATP-dependent 6-phosphofructokinase (Trypanosoma brucei brucei) (UniProt O15648); assay: qHTS Assay to Find Inhibitors of T. brucei phosphofructokinase: hit validation (AID 492961; active means well fitted curve in the direction sought with a large enough effect; an effect the other way counts as inactive or inconclusive)
Procedure, shortened: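 ADP-Glo luminescence read-out of ADP formed by 1.25 nM PFK from 0.1 mM ATP and 0.5 mM F6P (TEA pH 8.0, 45 min, RT). Compounds titrated; activity normalized to no-enzyme and full-enzyme controls.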

[14] = target: Luciferin 4-monooxygenase (Photinus pyralis) (UniProt P08659); assay: Biochemical firefly luciferase enzyme assay for NPC (AID 624030; active means well fitted curve in the direction sought with a large enough effect; an effect the other way counts as inactive or inconclusive;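 further: purified P. pyralis luciferase at 10 nM with luciferin and ATP substrate; 0% = DMSO and -100% = full luciferase inhibition by PTC124 control; nearly all actives have a fitted effect of over 70% in size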)
Procedure, shortened: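 Direct inhibition of firefly luciferase enzyme (10 nM final, 50 mM Tris Acetate) assessed by luminescence within 5 minutes. Percent activity scaled between DMSO and PTC124 positive control, with concentration-effect curves classified by fit quality and response.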

[15] = qHTS profiling for inhibitors of Plasmodium falciparum proliferation (AID 504749; active means well fitted curve in the direction sought with a large enough effect; an effect the other way counts as inactive or inconclusive;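 further: 0% = DMSO vehicle and full inhibition = artemisinin control; nearly all actives have a fitted effect of over 60% in size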); settings: P. falciparum in erythrocytes, SYBR Green DNA, 72 h, at 12.8 µM (top of the series)
Procedure, shortened: (§1)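 SYBR Green fluorescence of parasite DNA, read after lysis and overnight dark incubation, measured growth over 72 h in erythrocyte culture at 0.3% parasitemia and 2.5% hematocrit. Data normalised to DMSO and 0.29 uM artemisinin, with plate-drift correction.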

C2A = assay: as above; settings: P. falciparum in erythrocytes, SYBR Green DNA, 72 h; series mostly up to 28.7 µM
Procedure, shortened: as §1

CP185 = assay: as above; settings: P. falciparum in erythrocytes, SYBR Green DNA, 72 h; series mostly up to 28.7 µM
Procedure, shortened: as §1

FAB9 = assay: as above; settings: P. falciparum in erythrocytes, SYBR Green DNA, 72 h; series mostly up to 28.7 µM
Procedure, shortened: as §1

[16] = measured here: cell count channel max response
[17] = measured here: lipid channel max response

Sequence of Cytochrome P450 1A2 (Homo sapiens) (P05177 whole entry, looked up): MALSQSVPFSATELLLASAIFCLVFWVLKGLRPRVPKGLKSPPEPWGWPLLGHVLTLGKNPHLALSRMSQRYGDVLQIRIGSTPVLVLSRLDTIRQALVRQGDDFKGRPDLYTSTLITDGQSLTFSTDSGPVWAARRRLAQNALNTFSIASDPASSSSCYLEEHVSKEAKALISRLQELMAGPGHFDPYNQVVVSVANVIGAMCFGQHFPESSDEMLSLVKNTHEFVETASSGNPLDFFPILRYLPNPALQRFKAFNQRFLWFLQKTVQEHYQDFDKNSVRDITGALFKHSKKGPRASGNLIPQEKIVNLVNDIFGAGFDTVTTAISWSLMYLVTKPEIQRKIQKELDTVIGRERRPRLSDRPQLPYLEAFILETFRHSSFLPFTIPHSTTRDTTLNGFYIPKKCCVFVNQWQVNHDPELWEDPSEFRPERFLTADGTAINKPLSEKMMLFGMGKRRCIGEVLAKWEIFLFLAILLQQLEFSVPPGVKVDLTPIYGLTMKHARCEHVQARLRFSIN
Sequence of 3',5'-cyclic-AMP phosphodiesterase 4B (Homo sapiens) (Q07343 whole entry, looked up): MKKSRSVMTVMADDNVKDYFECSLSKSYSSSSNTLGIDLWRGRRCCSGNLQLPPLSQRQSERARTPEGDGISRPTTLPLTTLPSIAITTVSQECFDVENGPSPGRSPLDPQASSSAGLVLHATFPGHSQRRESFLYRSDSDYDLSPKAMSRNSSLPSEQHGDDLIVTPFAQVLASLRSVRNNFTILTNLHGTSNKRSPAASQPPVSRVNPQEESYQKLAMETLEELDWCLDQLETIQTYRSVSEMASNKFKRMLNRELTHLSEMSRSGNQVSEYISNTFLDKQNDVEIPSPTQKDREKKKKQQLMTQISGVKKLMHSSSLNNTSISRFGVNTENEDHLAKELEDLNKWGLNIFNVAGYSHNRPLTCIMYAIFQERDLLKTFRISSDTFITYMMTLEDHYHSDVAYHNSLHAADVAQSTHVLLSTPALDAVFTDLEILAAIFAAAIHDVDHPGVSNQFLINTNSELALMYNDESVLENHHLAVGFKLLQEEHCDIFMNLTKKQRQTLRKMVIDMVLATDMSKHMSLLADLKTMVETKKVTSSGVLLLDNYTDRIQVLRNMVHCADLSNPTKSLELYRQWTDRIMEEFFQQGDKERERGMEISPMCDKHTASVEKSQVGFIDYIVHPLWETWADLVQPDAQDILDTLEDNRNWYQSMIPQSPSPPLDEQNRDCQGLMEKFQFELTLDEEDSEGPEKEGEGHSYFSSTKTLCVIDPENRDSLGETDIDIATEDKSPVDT
Sequence of Glucocorticoid receptor (Homo sapiens) (P04150 whole entry, looked up, the tested form may be a part): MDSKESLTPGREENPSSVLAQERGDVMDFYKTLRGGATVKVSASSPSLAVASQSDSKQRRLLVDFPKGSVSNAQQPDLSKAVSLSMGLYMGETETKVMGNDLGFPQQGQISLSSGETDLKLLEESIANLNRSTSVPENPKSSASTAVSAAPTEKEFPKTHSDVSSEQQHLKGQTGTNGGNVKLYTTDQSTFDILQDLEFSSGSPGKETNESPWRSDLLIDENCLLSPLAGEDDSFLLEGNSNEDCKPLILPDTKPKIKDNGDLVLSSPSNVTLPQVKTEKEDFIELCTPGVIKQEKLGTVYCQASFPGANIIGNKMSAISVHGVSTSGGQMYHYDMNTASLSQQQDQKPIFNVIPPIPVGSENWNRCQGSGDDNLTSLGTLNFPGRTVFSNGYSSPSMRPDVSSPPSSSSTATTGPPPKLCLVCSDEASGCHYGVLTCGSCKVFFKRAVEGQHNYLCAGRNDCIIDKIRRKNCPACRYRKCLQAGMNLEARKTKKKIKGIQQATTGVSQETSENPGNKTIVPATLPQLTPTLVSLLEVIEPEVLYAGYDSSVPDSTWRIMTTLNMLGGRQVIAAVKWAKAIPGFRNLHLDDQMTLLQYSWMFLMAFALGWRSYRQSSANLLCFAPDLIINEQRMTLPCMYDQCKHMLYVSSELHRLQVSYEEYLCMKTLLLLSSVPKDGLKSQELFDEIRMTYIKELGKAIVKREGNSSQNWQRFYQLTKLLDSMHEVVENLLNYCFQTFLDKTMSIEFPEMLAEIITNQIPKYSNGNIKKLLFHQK
Sequence of Ubiquitin carboxyl-terminal hydrolase 1 (Homo sapiens) (O94782 whole entry, looked up): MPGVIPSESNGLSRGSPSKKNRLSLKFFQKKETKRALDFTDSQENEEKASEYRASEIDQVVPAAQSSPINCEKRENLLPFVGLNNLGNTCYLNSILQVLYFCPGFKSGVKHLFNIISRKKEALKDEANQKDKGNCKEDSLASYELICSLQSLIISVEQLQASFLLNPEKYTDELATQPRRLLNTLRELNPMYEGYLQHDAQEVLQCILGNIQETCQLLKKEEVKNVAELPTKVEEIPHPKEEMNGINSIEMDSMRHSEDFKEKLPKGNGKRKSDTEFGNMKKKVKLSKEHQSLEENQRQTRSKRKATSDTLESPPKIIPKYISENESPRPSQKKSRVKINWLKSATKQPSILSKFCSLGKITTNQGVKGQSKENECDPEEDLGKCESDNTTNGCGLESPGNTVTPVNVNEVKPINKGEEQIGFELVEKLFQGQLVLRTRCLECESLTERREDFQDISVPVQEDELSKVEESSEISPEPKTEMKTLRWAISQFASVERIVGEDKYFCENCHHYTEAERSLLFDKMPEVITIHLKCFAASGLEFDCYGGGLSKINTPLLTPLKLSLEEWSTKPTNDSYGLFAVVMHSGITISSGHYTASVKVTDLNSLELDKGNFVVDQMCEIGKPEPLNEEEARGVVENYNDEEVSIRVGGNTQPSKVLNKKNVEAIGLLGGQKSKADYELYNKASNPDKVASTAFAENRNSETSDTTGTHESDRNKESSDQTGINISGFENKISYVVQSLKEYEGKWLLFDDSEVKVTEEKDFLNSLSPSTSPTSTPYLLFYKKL
Sequence of Cytochrome P450 2D6 (Homo sapiens) (P10635 whole entry, looked up): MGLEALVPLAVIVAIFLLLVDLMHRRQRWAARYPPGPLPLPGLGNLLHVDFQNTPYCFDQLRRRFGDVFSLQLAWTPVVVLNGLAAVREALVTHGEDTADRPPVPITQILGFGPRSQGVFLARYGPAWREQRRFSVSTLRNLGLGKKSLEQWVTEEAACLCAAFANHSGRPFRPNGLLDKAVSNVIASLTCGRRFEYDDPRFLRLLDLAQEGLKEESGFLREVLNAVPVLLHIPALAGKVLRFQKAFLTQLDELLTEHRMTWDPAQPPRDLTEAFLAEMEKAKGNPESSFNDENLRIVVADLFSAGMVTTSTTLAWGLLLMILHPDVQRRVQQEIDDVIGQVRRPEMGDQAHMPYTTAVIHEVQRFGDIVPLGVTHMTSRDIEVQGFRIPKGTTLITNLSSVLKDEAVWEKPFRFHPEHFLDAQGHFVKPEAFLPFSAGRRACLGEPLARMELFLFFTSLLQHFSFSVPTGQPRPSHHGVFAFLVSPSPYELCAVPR
Sequence of Cytochrome P450 3A4 (Homo sapiens) (P08684 whole entry, looked up): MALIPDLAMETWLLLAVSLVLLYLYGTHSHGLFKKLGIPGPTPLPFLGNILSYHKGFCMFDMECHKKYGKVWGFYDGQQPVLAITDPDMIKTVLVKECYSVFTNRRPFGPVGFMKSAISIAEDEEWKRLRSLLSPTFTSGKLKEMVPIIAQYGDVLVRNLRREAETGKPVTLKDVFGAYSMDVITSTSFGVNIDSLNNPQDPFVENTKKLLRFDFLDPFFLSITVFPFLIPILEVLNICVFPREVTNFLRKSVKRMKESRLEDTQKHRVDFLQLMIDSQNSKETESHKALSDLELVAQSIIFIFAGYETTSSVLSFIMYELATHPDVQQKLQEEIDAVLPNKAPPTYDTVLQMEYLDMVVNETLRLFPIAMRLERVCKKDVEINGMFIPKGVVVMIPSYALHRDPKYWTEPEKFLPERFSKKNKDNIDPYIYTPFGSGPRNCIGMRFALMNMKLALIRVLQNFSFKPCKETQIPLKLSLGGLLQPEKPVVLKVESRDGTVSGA
Sequence of Luciferin 4-monooxygenase (Photinus pyralis) (P08659 whole entry, looked up): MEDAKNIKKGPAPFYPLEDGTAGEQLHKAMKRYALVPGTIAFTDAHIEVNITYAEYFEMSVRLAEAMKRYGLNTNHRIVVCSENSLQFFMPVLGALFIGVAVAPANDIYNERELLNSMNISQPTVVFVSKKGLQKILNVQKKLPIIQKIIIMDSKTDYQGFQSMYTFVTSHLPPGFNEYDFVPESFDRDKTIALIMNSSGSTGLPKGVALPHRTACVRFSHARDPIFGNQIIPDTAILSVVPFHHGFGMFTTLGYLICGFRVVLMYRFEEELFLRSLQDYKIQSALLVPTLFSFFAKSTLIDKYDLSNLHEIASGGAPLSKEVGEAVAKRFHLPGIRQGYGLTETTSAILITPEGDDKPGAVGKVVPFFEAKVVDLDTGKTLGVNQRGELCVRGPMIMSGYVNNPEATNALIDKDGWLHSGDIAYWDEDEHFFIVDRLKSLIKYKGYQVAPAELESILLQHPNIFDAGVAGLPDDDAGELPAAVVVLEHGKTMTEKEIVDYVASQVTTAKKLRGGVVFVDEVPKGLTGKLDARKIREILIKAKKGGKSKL
Sequence of ATP-dependent 6-phosphofructokinase (Trypanosoma brucei brucei) (O15648 whole entry, looked up): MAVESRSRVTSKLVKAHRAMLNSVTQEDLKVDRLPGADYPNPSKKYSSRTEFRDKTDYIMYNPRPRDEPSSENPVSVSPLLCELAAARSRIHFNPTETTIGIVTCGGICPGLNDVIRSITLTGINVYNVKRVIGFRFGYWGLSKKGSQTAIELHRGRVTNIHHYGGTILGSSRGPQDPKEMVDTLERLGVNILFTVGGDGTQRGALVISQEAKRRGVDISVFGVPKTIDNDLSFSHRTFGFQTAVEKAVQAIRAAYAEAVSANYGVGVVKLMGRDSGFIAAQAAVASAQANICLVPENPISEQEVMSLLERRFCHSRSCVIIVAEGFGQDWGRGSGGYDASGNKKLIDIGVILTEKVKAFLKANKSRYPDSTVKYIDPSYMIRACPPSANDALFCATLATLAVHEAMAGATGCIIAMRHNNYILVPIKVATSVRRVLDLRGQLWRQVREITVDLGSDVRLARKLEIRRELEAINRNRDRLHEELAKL

CS(=N)(=O)CC[C@@H](N)C(=O)O (stereo not given in full)
inactive: outcome [1] | Potency [2] | outcome [3] | Potency [4] > 46 µM and > 20.6 µM | Potency [5] > 46 µM and > 20.6 µM | Potency [6] | Potency [7] | activity change, negative = inhibition [8] 0.596% | Potency [9]
16%: max response [8, 17]
16.1%: max response [8, 16]

COc1cc2c(cc1O)[C@H]1Cc3ccc(OC)c(O)c3CN1CC2
active: Potency [2] 15.8 µM | Potency [7] 0.0316 µM | Potency [9] 10 µM
-2.59%: max response [8, 16]
inactive: outcome [1] | outcome [3] | Potency [4] > 20.6 µM | Potency [5] > 20.6 µM | outcome [10] | Potency [6] | Potency [11] | activity change, negative = inhibition [8] -1.48%
-3.7%: max response [8, 17]

COC1=CC(=O)O[C@@H](/C=C\c2ccccc2)C1
-0.269%: max response [8, 17]
-5.23%: max response [8, 16]
active: Potency [2] 3.16 µM
inactive: outcome [1] | activity change, negative = inhibition [12] -0.425% | outcome [3] | Potency [4] > 20.6 µM | Potency [5] > 20.6 µM | outcome [10] | Potency [6] | activity change, negative = inhibition [8] 1.1% | Potency [9]

CCN(CC)C(=O)N[C@@H]1C[C@H]2c3cccc4[nH]cc(c34)C[C@@H]2N(C)C1
inactive: outcome [1] | Potency [2] | activity change, negative = inhibition [12] 3.13% and -9.31% | outcome [3] | outcome [10] | Potency [6] | Potency [11] | activity change, negative = inhibition [8] 2.1% and 1.29% | Potency [9]
-0.685% and -2.23%: max response [8, 17]
active: Potency [7] 0.0158 µM
-3.13% and -3.55%: max response [8, 16]

COc1cc(C(=O)OC2C[C@H]3CC[C@@H](C2)N3C)ccc1O (stereo not given in full)
-27.3%: max response [8, 17]
inactive: outcome [1] | Potency [2] | outcome [3] | Potency [4] > 20.6 µM | Potency [5] > 20.6 µM | Potency [6] | activity change, negative = inhibition [8] 2.65% | Potency [9]
-32.4%: max response [8, 16]

CC(C)[C@@]1(NC(=O)[C@@H]2C[C@H]3c4cccc5[nH]cc(c45)C[C@@H]3N(C)C2)O[C@]2(O)[C@H]3CCCN3C(=O)CN2C1=O
inactive: outcome [1] | Potency [2] | activity change, negative = inhibition [12] -1.94% | outcome [3] | Potency [4] > 20.6 µM | Potency [5] > 20.6 µM | outcome [10] | Potency [6] | activity change, negative = inhibition [8] 1.9% | Potency [9]
8.08%: max response [8, 16]
10.3%: max response [8, 17]

CC[N@+]1(C)CCC[C@@H](OC(=O)C(O)(c2ccccc2)c2ccccc2)C1
-5.77%: max response [8, 17]
-4.84%: max response [8, 16]
active: activity change, negative = inhibition [12] -31.8% | Potency [7] 5.01 µM
inactive: outcome [1] | Potency [2] | outcome [3] | Potency [4] > 20.6 µM | Potency [5] > 20.6 µM | outcome [10] | Potency [6] | activity change, negative = inhibition [8] -4.06% | Potency [9]

COc1ccc(C[C@H]2c3cc(OC)c(OC)cc3CCN2C)cc1OC
10%: max response [8, 16]
inactive: outcome [1] | Potency [2] | activity change, negative = inhibition [12] -1.22% | outcome [3] | Potency [4] > 20.6 µM and > 46 µM | Potency [5] > 20.6 µM and > 46 µM | outcome [10] | Potency [6] | activity change, negative = inhibition [8] 1.88%
12.8%: max response [8, 17]

CN1CC[C@]2(C)c3cc(O)ccc3N(C)[C@@H]12
-17.5%: max response [8, 17]
inactive: outcome [1] | outcome [3] | Potency [4] > 46 µM and > 20.6 µM | Potency [5] > 46 µM and > 20.6 µM | Potency [11] | activity change, negative = inhibition [8] -1.57%
-15.4%: max response [8, 16]
active: Potency [2] 15.8 µM and 31.6 µM | Potency [7] 25.1 µM

C(#CCN1CCCC1)CN1CCCC1
10.3%: max response [8, 17]
inactive: outcome [1] | Potency [2] | outcome [3] | Potency [4] > 20.6 µM | Potency [5] > 20.6 µM | outcome [10] | activity change, negative = inhibition [8] 0.99% | Potency [9]
10.9%: max response [8, 16]

CN(C)C(=O)Oc1cc(OC(=O)N(C)C)cc([C@@H](O)CNC(C)(C)C)c1
0.267%: max response [8, 17]
2.58%: max response [8, 16]
inactive: outcome [1] | Potency [2] | outcome [3] | Potency [4] > 20.6 µM | Potency [5] > 20.6 µM | Potency [6] | activity change, negative = inhibition [8] -0.844% | Potency [13] | Potency [9] | Potency [14] | activity, negative = inhibition ([15]; parasite line A) 1.47% | activity, negative = inhibition ([15]; parasite line B) -2.95% | Potency (C2A) | Potency (CP185) | Potency (FAB9)
active: Potency [7] 7.94 µM

C=C[C@]12CN(C)[C@H]3C1[C@@]1(C(=O)Nc4ccccc41)[C@H]1C[C@H]2[C@H]3CO1
inactive: outcome [1] | Potency [2] | outcome [3] | Potency [4] > 20.6 µM | Potency [5] > 20.6 µM | outcome [10] | activity change, negative = inhibition [8] -5.3% | Potency [9]
-17.8%: max response [8, 17]
-11.8%: max response [8, 16]

C[N+]1([O-])[C@@H]2CC[C@H]1CC(OC(=O)[C@@H](CO)c1ccccc1)C2 (stereo not given in full)
-2.94%: max response [8, 17]
inactive: outcome [1] | Potency [2] | outcome [3] | Potency [4] > 20.6 µM | Potency [5] > 20.6 µM | outcome [10] | Potency [6] | activity change, negative = inhibition [8] -4.15% | Potency [13] | Potency [9] | Potency [14] | activity, negative = inhibition ([15]; parasite line A) 1.56% | activity, negative = inhibition ([15]; parasite line B) -10% | Potency (C2A) | Potency (CP185) | Potency (FAB9)
1.61%: max response [8, 16]
